Rows were chosen to be rich in hits. Some 17% of all compounds tested hit in one or more screens of this group.
ATXN2 expr inh = ATXN2 expression inhibition; Potency, µM (series often up to 57 µM), inactives show at the highest dose activity change, negative = inhibition, hits mostly inhibitors; HEK-293 ATXN2-luciferase reporter, luminescence, 24 h; 0.72% of 360,000 active; also: % is scaled to controls: 0 for no effect and ±100 for the full control effect; nearly all actives have a fitted effect of over 55% in size
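qHTS (up to 57 uM final) was run with 24 h compound exposure of reporter cells at 37 °C. Each well was multiplexed: SteadyGlo luminescence measured ATXN2-luciferase expression after a fluorogenic Gly-Phe-AFC viability readout (25 uM final).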
ATXN viability = cell viability loss in ATXN counter-screen; S2 cells (HEK-293 line with an ATXN2-luciferase reporter) viability, CellTiter-Fluor protease fluorescence, 24 h; Potency, µM (doses to about 56.7 µM), most hits filed as cytotoxic; 0.49% of 400,000 active; AID 651635; also: nearly all actives have a fitted effect of over 40% in size
DT40 TDP1 CPT = growth inhibition of DT40 Tdp1-/-;hTDP1 cells with camptothecin (screen for TDP1 inhibitors); chicken DT40 Tdp1-/-;hTDP1 cells + 20 nM CPT, ATP luminescence, 48 h; Potency, µM (titrated, usually from 46.2 µM), for inactives: top-dose activity change, negative = growth inhibition, actives largely listed as inhibitors; 12% of 420,000 active; also: % is scaled to controls: 0 for no effect and ±100 for the full control effect; nearly all actives have a fitted effect of over 55% in size
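Chicken DT40 Tdp1-/- cells stably complemented with human TDP1 were seeded at 400 cells/well in medium containing 20 nM camptothecin, exposed to pin-transferred compounds, and grown at 37 °C for at least 48 hr. Viability was read as ATP luminescence.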
TGFb SMAD3 inh = TGF-b pathway inhibition; Potency, µM (series often up to 46.1 µM), without a hit: at the top dose activity, negative = inhibition, most hits filed as inhibitors; 1.2% of 410,000 active; HepG2 CAGA-GFP TGF-b/SMAD3 reporter, GFP fluorescence, 18 h; TGF-beta stimulated, 500 pg/mL final; also: % is scaled to controls: 0 for no effect and ±100 for the full control effect; nearly all actives have a fitted effect of over 65% in size
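GFP signal (ex488/em500-530) from TGF-beta-stimulated HEPG2 CAGA-GFP cells, 500 pg/mL final, 18 h at 37 degrees C in DMEM plus 1% FBS, normalized to unstimulated and DMSO-stimulated controls.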
HepG2 tox-1 = HepG2 cytotoxicity, counter-screen for TGF-b inhibitors. HepG2 CAGA-GFP viability, ATP luminescence, 18 h. Potency, µM (doses to about 46.1 µM), for the others: at the top dose activity change, negative = cytotoxicity, usual class: cytotoxic. 0.76% of 410,000 active. AID 588856
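CellTiter-Glo luminescence gave cytotoxicity after 18 hours at 37 degrees C. The cells were HepG2 CAGA-GFP in 1% FBS DMEM, stimulated with 500 pg/mL TGF-beta after compound addition. %Activity was normalised to no-cell wells (complete cell-killing) and DMSO (no toxicity), and curves were fitted and classified.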
DT40 TDP1 no CPT = qHTS for Inhibitors of human tyrosyl-DNA phosphodiesterase 1 (TDP1): qHTS in cells in absence of CPT; DT40 Tdp1-/- hTDP1 cells, no CPT, ATP luminescence, 48 h; AID 686978, 2013; Potency, µM (titrated, usually from 46.2 µM), for the others: top-dose activity change, negative = growth inhibition, usual class: inhibitors; 15% of 420,000 active; also: % is scaled to controls: 0 for no effect and ±100 for the full control effect; nearly all actives have a fitted effect of over 55% in size
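Luminescent ATP content (CellTiter-Glo) served as the growth readout. Knockout chicken DT40 cells expressing human TDP1 were exposed to compounds without camptothecin for a minimum 48 hr at 37 °C.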
TGFb confirm = TGF-b pathway inhibition, cherry-pick retest. shares compounds with TGFb SMAD3 inh. HepG2 CAGA-GFP TGF-b reporter, GFP fluorescence, 18 h; cells stimulated with TGF-beta, 500 pg/mL. Potency, µM (top dose mostly 46.1 µM), inactives show at the highest dose activity, negative = inhibition, hits mostly inhibitors. 63% of 1,600 active; also: % is scaled to controls: 0 for no effect and ±100 for the full control effect; nearly all actives have a fitted effect of over 65% in size
HepG2 tox-2 = toxic to HepG2 cells in TGF-b counterscreen | shares compounds with TGFb SMAD3 inh | HepG2 CAGA-GFP viability, ATP luminescence, 18 h; cells stimulated with TGF-beta, 500 pg/mL | 27% of 1,600 active | Potency, µM (doses to about 46.1 µM), for inactives: at the top dose activity, negative = cytotoxicity, most hits filed as inhibitors; also: % is scaled to controls: 0 for no effect and ±100 for the full control effect; nearly all actives have a fitted effect of over 70% in size
CCL64 TGFb inh = blocks TGF-b signaling in CCL64 reporter cells; 41% of 1,600 active; CCL64 CAGA-GFP reporter, TGF-b stimulated, GFP fluorescence, 18 h; shares compounds with TGFb SMAD3 inh; AID 720536; Potency, µM (top dose mostly 46.1 µM), without a hit: top-dose activity, negative = inhibition, hits mostly inhibitors; also: nearly all actives have a fitted effect of over 65% in size
TGFb COP inh = blocks TGF-b signaling in HepG2 COP reporter. 3% of 1,600 active. HepG2 COP-GFP TGF-b reporter, GFP fluorescence, 18 h; cells stimulated by added recombinant TGF-beta. shares compounds with TGFb SMAD3 inh. Potency, µM (top dose mostly 46.1 µM), inactives show at the top dose activity, negative = inhibition, hits mostly inhibitors; also: nearly all actives have a fitted effect of over 70% in size
An asterisk follows results filed as active; i = inactive; ? = inconclusive; nt = not tested or not shown. Calls follow the shape of the dose curve; as a rule, active = well fitted curve in the direction sought with a large enough effect; inconclusive = small, poorly fitted or top-dose-only effect, or another doubt; inactive = no such curve, though single readings can be large; an effect the other way counts as inactive or inconclusive. Potency is read from the fitted curve at half-maximal effect.

SMILES	ATXN2 expr inh	ATXN viability	DT40 TDP1 CPT	TGFb SMAD3 inh	HepG2 tox-1	DT40 TDP1 no CPT	TGFb confirm	HepG2 tox-2	CCL64 TGFb inh	TGFb COP inh
COc1ccc(C2/C=C\CN(C(=O)C3CC3)[C@H](Cc3ccccc3)C(=O)N2Cc2ccc(F)cc2)cc1 (some centres undefined)	0%	?	16µM*	10µM*	-5%	23µM*	?	-25%	?	35%
O=C(COC(=O)COc1ccc(Cl)cc1)NC1CC1	nt	i	7%	1%	-14%	-17%	nt	nt	nt	nt
CCOC(=O)N1CCC(NC(=O)c2ccc3c(c2)N=C(CC)c2cc(C)ccc2S3)CC1	?	i	10µM*	16µM*	-6%	18µM*	12µM*	-19%	?	26%
Cc1cccc(C(=O)NCC(c2ccco2)S(=O)(=O)c2cccs2)c1 (centres undefined)	nt	nt	?	-20%	-15%	?	nt	nt	nt	nt
COc1cc(C(=O)O[C@H]2C/C(C)=C/CC[C@]3(C)O[C@@H]3C(O)C2C(C)C)cc(OC)c1OC (some centres undefined)	2%	i	?	0%	-19%	?	nt	nt	nt	nt
Cc1cc(NC(=S)NC(=O)C2CC2)ccc1Br	71%	i	?	4µM*	-2%	?	0.82µM*	0.46µM*	?	25%
Cc1nnc(SCC(=O)N/N=C/c2cn(-c3ccccc3)nc2-c2ccccc2)n1-c1ccccc1	-6%	?	?	7.1µM*	0%	?	?	-23%	?	8%
O=C(/C=C/c1ccc(Cl)cc1)c1ccc([N+](=O)[O-])o1	?	11µM*	1µM*	3.5µM*	-57%	0.65µM*	2.9µM*	7.3µM*	2.1µM*	6%
CC(C)(C)CCN1CCC(CN2CCNC2=S)CC1	-4%	i	-12%	-3%	-2%	-5%	nt	nt	nt	nt
CCCCCCCCCCCCCCCC(=O)O[C@@H]1CC(C)=C(/C=C/C(C)=C/C=C/C(C)=C/C=C/C=C(C)/C=C/C=C(C)/C=C/C2=C(C)C[C@@H](OC(=O)CCCCCCCCCCCCCCC)CC2(C)C)C(C)(C)C1	nt	i	?	nt	nt	?	nt	nt	nt	nt
Cc1nnc(Sc2cc(NCCCO)c([N+](=O)[O-])c3nonc23)s1	?	nt	1.5µM*	5µM*	1%	2.1µM*	4.6µM*	23µM*	3.3µM*	?
C[C@]12c3[nH]c4cc(-c5ccco5)ccc4c3CCN1C(=O)[C@@H](CC(=O)NCCc1ccccn1)C[C@@H]2C(=O)N1CCCCC1	-23%	i	?	?	-2%	?	?	-21%	-27%	32%
Cc1ccc(NC(=S)/N=C(\N)Nc2nc(C)c3cc(C)ccc3n2)c(C)c1	-23%	i	21µM*	10µM*	-31%	12µM*	4.6µM*	-26%	?	15%

Screens: PubChem, National Center for Advancing Translational Sciences (NCATS)
